# Compound activity: PubChem BioAssay, Buhrlage Lab, Dana-Farber Cancer Institute and Novartis Institutes for BioMedical Research (Cambridge, Mass)
# In the library only some 13% were active in any assay of this set; here they are far more common.
# USP8 block: inhibitors of human USP8 deubiquitinase. inhibition, % at 20 µM. AID 1645853, 2021. purified USP8, Ub-rhodamine cleavage fluorescence, 30 min. actives 4.2% (n = 47,000)
# USP17 block: inhibitors of human USP17 deubiquitinase | inhibition, % at 50 µM | Ubiquitin carboxyl-terminal hydrolase 17-like protein 5 (Homo sapiens), A8MUK1 | AID 1645855, 2021 | purified USP17, Ub-rhodamine cleavage fluorescence, 3 h | actives 6.5% (n = 47,000)
# USP30 block: inhibitors of human USP30 deubiquitinase; actives 5.3% (n = 47,000); Ubiquitin carboxyl-terminal hydrolase 30 (Homo sapiens), Q70CQ3; purified USP30, Ub-rhodamine cleavage fluorescence; inhibition, % at 25 µM; AID 1645860, 2021
# USP28 block: inhibitors of human USP28 deubiquitinase | Ubiquitin carboxyl-terminal hydrolase 28 (Homo sapiens), Q96RU2 | purified USP28, Ub-rhodamine cleavage fluorescence, 30 min | inhibition, % at 25 µM | actives 3% (n = 47,000) | AID 1645857, 2021
# USP10 inh: inhibitors of human USP10 deubiquitinase. inhibition, % at 20 µM. AID 1645856, 2021. actives 1.1% (n = 47,000). purified USP10, Ub-rhodamine fluorescence, 60 min
# * = called active by the depositor; / = no result given. Cut-off read from the data, not from the text of the source: active = inhibition above about 30%; inactive = the rest.
SMILES,USP8 block,USP17 block,USP30 block,USP28 block,USP10 inh
COc1ccc(S(=O)(=O)N2CCOC(c3ccccc3)C2)c(C)c1 (stereo unspecified),16.6,8.5,2.5,2.4,7.9
CC(=O)c1cccc(NC(=O)c2ccc(OC3CSC3)cc2)c1,-20.4,13.3,18.9,15.0,9.9
Cc1nn2c(nnc3c(=O)n(-c4ccccn4)ccc32)c1-c1cccc(Cl)c1,-13.9,7.8,-15.6,-20.2,-0.7
Cn1c(=O)c2cc(C(=O)Nc3ccc(F)cc3)cnc2n(C)c1=O,5.4,52.6*,4.8,1.3,4.9
COc1cccc(NC(=O)Nc2nccn(-c3ccc(F)cc3)c2=O)c1,9.5,54.3*,10.4,-7.6,10.5
COc1ccc(-c2nc(Cn3nnc(C(=O)Nc4ccc(C)cc4C)c3N)c(C)o2)cc1,25.4,28.9,57.2*,6.9,-6.7
CC(C)(C)c1nn(-c2ccc(Cl)cc2)c2[nH]c(=O)c(CNCCc3ccccc3)cc12,-5.3,-6.1,-6.0,-18.6,-1.9
O=C(NCc1ccco1)c1ccc2c(=O)n(Cc3ccco3)c(=O)[nH]c2c1,0.8,40.2*,-22.3,19.6,2.1
COc1ccc(CNC(=O)CC(c2cccc(F)c2)n2cccc2)cc1 (stereo unspecified),-13.6,13.4,34.7*,19.3,1.7
CCc1ccc(NS(=O)(=O)c2c[nH]c3ccc([N+](=O)[O-])cc23)cc1,2.4,60.2*,65.8*,24.7,14.1
NS(=O)(=O)c1cccc(NC(=O)CNCC2CCCO2)c1 (stereo unspecified),-5.8,0.6,-0.2,-1.6,1.3
COc1ccc(C(=O)N2CCC(c3ccnc4ccnn34)CC2)cn1,1.9,4.3,21.1,-0.4,0.6
COc1ccc(OC)c(NC(=O)c2cnc(NCc3ccccc3F)nc2C)c1,32.8*,2.1,-10.1,-2.4,-1.7
O=C(CCc1nnc2ccc(N3CCCCC3)nn12)N1CCN(C(=O)c2ccco2)CC1,9.6,-2.0,-9.3,-2.9,-1.8
Cc1nc(SCC(=O)Nc2cccc3ccccc23)c2oc3ccccc3c2n1,27.3,30.6*,41.9*,24.8,1.2
Cc1cc(C)n2nc(CN(C(=O)COc3ccccc3)c3ccccc3)nc2n1,-7.0,-9.3,/,/,-2.4
Cn1cc(CN[C@H]2[C@H](O)[C@H](O)C[C@@H]2c2ccccc2)cn1,5.6,0.8,1.1,0.8,0.8
O=C(/C=C/c1ccccc1)Nc1cc(S(=O)(=O)Nc2cccc(Cl)c2)ccc1Cl,-9.7,6.0,-11.8,6.8,12.9
CC(C)c1ccc(-c2cnc3sc(NCCc4ccccn4)nn23)cc1,-26.1,-12.4,-15.9,-8.2,8.4
CN1CCN(C(=O)c2c3c(NCC4CC4)ncnc3n3ccccc23)CC1,-22.4,-81.4,-388.7,-83.1,-13.0
O=C(c1ccccc1)N1CCCC1c1cccc(Cc2ccccc2)n1 (stereo unspecified),0.1,3.5,18.3,7.7,2.2
O=C(NC1CCC1)[C@H]1C[C@@H]2CN(Cc3cccc(Cl)c3)C[C@H]1O2,-32.8,-5.6,0.5,-8.5,0.7
CN1CCN(Cc2nc(-c3ccc(N4CCCCC4)nc3)no2)CC1,-0.1,-2.0,32.8*,9.6,-3.9
Cc1noc(-c2ccc(S(=O)(=O)NC3CCCCC3)o2)c1C,-7.4,-8.0,/,/,-2.1
Cc1c(-c2ccccc2)nn2c1NC(=O)CC2C(=O)Nc1ccc2c(c1)OCO2 (stereo unspecified),6.5,47.1*,-16.2,-2.1,5.4
SMILES,USP8 block,USP17 block,USP30 block,USP28 block,USP10 inh
Cc1ccc(-c2nnc(N3CCC(C(=O)NCc4cccnc4)CC3)o2)cc1,13.5,9.9,3.0,6.7,-2.2
COc1cc([C@@H]2c3c(C)nn(C)c3NC(=O)[C@H]2NC(=O)c2ccccc2)cc2c1OCCO2,-31.5,-14.6,-22.7,-10.3,-6.1
Fc1cccc(Cl)c1CN1CCN(C/C=C/c2ccccc2)CC1,-111.7,3.6,12.7,6.6,2.2
Cc1ccc(CNC(=O)CN2C(=O)C3CCCN3C(=O)c3cccc(C)c32)cc1 (stereo unspecified),5.3,-3.3,-14.2,-7.5,-0.1
O=C(NCc1cccnc1)c1cnn2c(C(F)(F)F)cc(-c3ccccc3)nc12,-0.4,13.6,64.3*,1.5,-1.5
O=C(Nc1ccccc1F)c1oc(=O)c2ccccc2c1-c1ccccc1,-0.7,-9.7,-4.3,-20.2,2.6
CCN(CC(=O)Nc1ccc2c(c1)OCCO2)S(=O)(=O)c1ccc(Cl)cc1C(F)(F)F,20.0,14.2,17.3,20.3,0.0
Oc1sc(C=Nc2ccc(F)cc2)c2ccccc12,67.7*,24.3,-2.7,8.7,0.2
CCc1cccc(NC(=O)Cn2c(=O)nc(N3CCCCC3)c3ccccc32)c1,25.1,42.9*,9.0,8.4,3.9
CC(=O)Nc1cccc(C(=O)Nc2ccc(CN3CCOCC3)cc2)c1,11.2,4.2,10.1,5.4,0.7
CCOc1ccccc1NC(=O)Cn1ccn2nc(-c3ccc(OC)cc3)cc2c1=O,4.1,50.3*,43.2*,6.1,7.0
Cc1ccc(-c2[nH]ncc2CN2CCN(c3cccc(C)c3C)CC2)cc1,-2.6,-11.9,-6.1,-10.6,8.8
COCCNC(=O)Cn1nnc(-c2ccc(-c3ccc(OC)cc3)cc2)n1,26.5,26.2,34.5*,10.7,13.4
O=C(O)c1cccc(C(=O)CC[C@@H]2O[C@H](n3cnc4c(=O)[nH]cnc43)[C@@H](O)[C@H]2O)c1,-58.7,-1.4,-36.4,-8.7,-3.5
O=C(CN1C=NC2=NS(=O)(=O)c3ccccc3N21)Nc1cc(F)ccc1F,22.7,76.5*,17.7,10.1,2.3
COc1cccc(OCC(O)CNc2ccc(Cl)cc2)c1 (stereo unspecified),36.8*,4.9,-15.5,-8.1,2.9
O=C(CSc1nc2ccccc2c(=O)n1CC1CCCO1)Nc1ncn[nH]1 (stereo unspecified),2.8,13.1,17.5,4.7,2.4
COc1ccc(OC)c(CCNC(=O)CCC2=NS(=O)(=O)c3ccc(C(F)(F)F)cc3N2)c1,58.3*,76.6*,33.1*,18.3,16.3
O=C(NCc1ccccn1)c1nc[nH]c1C(=O)NCc1cc(F)cc(F)c1,-51.0,0.0,3.2,9.2,-0.2
CC(C)N1C(=O)C2COCCN2C(=O)c2cc3c(cc21)OCO3 (stereo unspecified),-3.0,36.9*,/,/,0.9
COc1ccc(C2C3=C(CC(c4ccco4)CC3=O)Nc3ccccc3N2C(C)=O)cc1 (stereo unspecified),55.7*,37.8*,-53.0,-1.0,-3.6
O=C(Nc1cccc(-c2nc3cnccc3o2)c1)c1cccc(F)c1,-10.4,76.4*,/,/,-4.1
